In PubChem BioAssay (NCATS) one finds Potency and activity change, negative = inhibition data, which are given here for 33 molecules.

Experiment [1] can be described thus: qHTS for Inhibitors of the Aldehyde Dehydrogenase Family (ALDH1A2, ALDH1A3, ALDH2, ALDH3A1) (AID 2061307). Further: nearly all actives have a fitted effect of over 50% in size. On Potency: test system not described further here; potency means the concentration at half of the fitted maximal effect. On activity change, negative = inhibition: on the % scale 0 is the no-effect control and ±100 the full control effect.
Experiment [2] has as its target Retinaldehyde dehydrogenase 3 (Homo sapiens) (UniProt P47895). Nature of the experiment: qHTS for Inhibitors of the Aldehyde Dehydrogenase Family (ALDH1A3) Confirmatory screens (AID 2061311). Further: nearly all actives have a fitted effect of over 60% in size. Further: potency means the concentration at half of the fitted maximal effect. On activity change, negative = inhibition: on the % scale 0 is the no-effect control and ±100 the full control effect.
Experiment [3] shares this target. Nature of the experiment: qHTS for Inhibitors of the Aldehyde Dehydrogenase Family (ALDH1A3) Primary screen (AID 2061315).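 Further: plate controls were DMSO vehicle for no effect and reference inhibitor for full effect.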
For experiment [4], the target named is Retinal dehydrogenase 2 (Homo sapiens) (UniProt O94788). Nature of the experiment: qHTS for Inhibitors of the Aldehyde Dehydrogenase Family (ALDH1A2) Confirmation screens (AID 2061314). Further: nearly all actives have a fitted effect of over 65% in size. Further: potency means the concentration at half of the fitted maximal effect.
Experiment [5] deals with Aldehyde dehydrogenase 1A1 (Homo sapiens) (UniProt P00352). Nature of the experiment: qHTS for Inhibitors of the Aldehyde Dehydrogenase Family (ALDH1A1) Confirmatory screens (AID 2061316). Further: nearly all actives have a fitted effect of over 65% in size. Further: potency means the concentration at half of the fitted maximal effect. On activity change, negative = inhibition: on the % scale 0 is the no-effect control and ±100 the full control effect.

Molecules are shown by their SMILES. Results filed as inconclusive are left out. Values without a mark were called inactive. Activity calls are given as the source filed them. The call rests on the fitted dose curve; in most records, active means well fitted inhibition curve with a large enough effect; inconclusive means small, poorly fitted or top-dose-only effect; inactive means no such curve, though single readings can be large or run the other way.

In the case of `O=C1Cc2cc(S(=O)(=O)N3CCN(c4ccc(Cl)cc4)CC3)ccc2N1`, the Potency entry in experiment [1], in experiment [2] and in experiment [3] was “inactive” each time.

`CC(=O)c1c(C)n(-c2cccc(Cl)c2)c2ccc(OC(=O)c3ccccc3)cc12`: the Potency result in experiment [1], in experiment [2], in experiment [4] and in experiment [5] was “inactive” throughout.

Regarding `C[C@@H](CO)Nc1cc2c(cc1[S+](=O)([O-])Nc1ccc(Cl)c(Cl)c1)CCC(=O)N2`, the Potency entry in experiment [1], in experiment [2], in experiment [3] and in experiment [5] was “inactive” in each case.

As to `CC(=O)N1CCN(c2ccc(NCc3ccc(Br)o3)cc2)CC1`, the Potency in experiment [1] is 10.1 µM (active); in experiment [2], 17.9 µM (active); in experiment [4], 12.7 µM (active); in experiment [5], 10.1 µM (active).

As to `CN1CCN(C(=O)c2cccc(-c3ccc(CNc4ccc(N5CCN(C(=O)OC(C)(C)C)CC5)cc4)o3)c2)CC1`, the Potency entry in experiment [1], in experiment [2] and in experiment [3] was “inactive” in each case.

With `COc1ccc(-n2c(C)c(C(C)=O)c3cc(OC(=O)c4ccc(C)cc4)ccc32)cc1`, the Potency result in experiment [1], in experiment [2], in experiment [4] and in experiment [5] was “inactive” throughout.

As to `Cc1ccc(CNc2ncnc3ccc(-c4ccc([C@@H](C)O)o4)cc23)o1`, the Potency result in experiment [1] and in experiment [3] was “inactive” throughout. Besides, the Potency in experiment [2] was 12.7 µM (active); in experiment [5], 11.3 µM (active).

Consider `CCN(CC)CC(=O)c1c(C)n(C)c2ccc(OC)cc12`, for which the Potency result in experiment [1], in experiment [2], in experiment [4] and in experiment [5] was “inactive” each time.

For `Cc1ccc(CNc2ncnc3ccc(-c4oc(-c5ccccc5)nc4C)cc23)o1`, the Potency result in experiment [1] and in experiment [3] was “inactive” each time. Also, the Potency in experiment [2] is 22.5 µM (active).

In the case of `O=C(Nc1ncc(Cc2ccc(C(F)(F)F)cc2)s1)c1ccc(-c2ccccc2[N+](=O)[O-])o1`, the Potency in experiment [1] was 12.7 µM (active); in experiment [2], 11.3 µM (active); in experiment [4], 25.2 µM (active); in experiment [5], 6.34 µM (active).

Take `COc1cc(O)c(C(CC(=O)N2C[C@H](C)C[C@H](C)C2)c2ccc3c(c2)OCO3)c(OC)c1` (stereo partly drawn): the Potency entry in experiment [1], in experiment [2] and in experiment [3] was “inactive” each time.

In the case of `O=C(NCC(=O)N1CCN(Cc2ccccc2)CC1)c1cccc(-c2ccsc2)c1`, the Potency entry in experiment [1], in experiment [2], in experiment [4] and in experiment [5] was “inactive” in each case.

As for `Cc1oc(-c2ccccc2F)nc1CS(=O)(=O)CC(=O)N1CCN(c2cccc(C(F)(F)F)c2)CC1`, the Potency result in experiment [1], in experiment [2], in experiment [4] and in experiment [5] was “inactive” each time.

`CN(C)c1ccc(-c2csc(N3CCC(C(N)=O)CC3)n2)cc1`: the Potency in experiment [1] is 11.3 µM (active); in experiment [2] it was 12.7 µM (active); in experiment [4], 14.2 µM (active); in experiment [5] it was 8.96 µM (active).

With `N#CNC(=O)c1ccc(-n2cccc2/C=C2\NC(=O)N(CC(=O)Nc3ccc(F)cc3)C2=O)cc1`, in experiment [1], the Potency was 4 µM (active). Besides, the Potency result in experiment [2], in experiment [3] and in experiment [5] was “inactive” each time.

Regarding `O=C(CCC1CCCN(S(=O)(=O)c2ccccc2F)C1)NCCCN1CCOCC1` (stereo not drawn), the Potency result in experiment [1], in experiment [2], in experiment [4] and in experiment [5] was “inactive” each time.

In the case of `COc1ccc(-c2nc3ccccc3c(=O)n2Cc2ccccc2)cc1CNc1ccc(NC(C)=O)cc1`, the Potency in experiment [1] was 12.7 µM (active); in experiment [2], 11.3 µM (active); in experiment [4], 11.3 µM (active); in experiment [5], 11.3 µM (active).

Consider `COc1cccc(S(=O)(=O)NC2CCN(C#N)C2)c1` (stereo not drawn), for which the Potency result in experiment [1], in experiment [2], in experiment [3] and in experiment [5] was “inactive” throughout.

In the case of `CSCCC(NS(=O)(=O)c1ccc2c(c1)oc(=O)n2C)C(=O)N1CCN(c2ccc(C(C)=O)cc2)CC1` (stereo not drawn), the Potency entry in experiment [1], in experiment [2], in experiment [4] and in experiment [5] was “inactive” each time.

Turning to `Cc1ccc(-c2ccccc2C=O)c(C)c1`, the Potency result in experiment [1], in experiment [2], in experiment [4] and in experiment [5] was “inactive” throughout.

Consider `Cc1ccsc1CN(C)c1ncnc2ccc(-c3oc(-c4ccccc4)nc3C)cc12`, for which the Potency in experiment [1] was 12.6 µM (active); in experiment [2], 14.1 µM (active). Besides, the Potency result in experiment [3] is “inactive”.

Take `Oc1cc2c(cc1CN1CCN(c3ncccn3)CC1)OCO2`: the Potency was 7.12 µM (active) in experiment [1], 10.1 µM (active) in experiment [2], 2.01 µM (active) in experiment [4] and 5.65 µM (active) in experiment [5].

Consider `Nc1cc(S(=O)(=O)N2CCN(S(=O)(=O)c3ccc4c(c3)OCCO4)CC2)ccn1`, for which the Potency entry in experiment [1] and in experiment [3] was “inactive” throughout. Also, the activity change, negative = inhibition in experiment [2] is -14.1% [at 0.022 µM].

In the case of `COc1ccc(C2=NS(=O)(=O)N(C)C(C(=O)Nc3ccc(OC(F)(F)F)cc3)=C2)cc1`, the Potency in experiment [1] was 7.94 µM (active). The Potency entry in experiment [4] is “inactive”.

In the case of `CC(=O)C1CCC2(C)C3=C(CCC12C)C1(C)CCC(=O)C(C)(C)C1CC3` (stereo not drawn), the Potency result in experiment [1] and in experiment [3] was “inactive” each time.

On to `O=C(CSc1nc2ncccc2o1)Nc1ccc(Cl)cc1F`, for which the Potency entry in experiment [1] and in experiment [5] was “inactive” in each case. For the same molecule, the Potency in experiment [2] is 10 µM (active).

With `COc1ccc(C2Nc3ccc(Cl)cc3C(=O)N2Cc2ccccc2)cc1COc1ccc(NC(C)=O)cc1` (stereo not drawn), the Potency in experiment [1] is 3.57 µM (active); in experiment [4], 11.3 µM (active); in experiment [5] it was 22.5 µM (active). Further, in experiment [3], the Potency entry is “inactive”.

As for `CC(=O)Nc1sc2c(c1-c1ccco1)CCNC2`, the Potency result in experiment [1] and in experiment [3] was “inactive” each time. The Potency in experiment [4] is 17.9 µM (active); in experiment [5], 25.2 µM (active).

As to `CC(C)(O)c1ccccc1CC[C@H](SCC1(CC(=O)O)CC1)c1cccc(/C=C/c2ccc3ccc(Cl)cc3n2)c1`, the Potency was 10.1 µM (active) in experiment [1] and 22.5 µM (active) in experiment [5]. Besides, the Potency result in experiment [4] and in experiment [3] was “inactive” in each case.

As for `COC(=O)c1ccnc(NCc2ccc(O)c3ncccc23)c1`, the Potency is 11.3 µM (active) in experiment [1], 7.12 µM (active) in experiment [2] and 11.3 µM (active) in experiment [5].

`O=C(NCc1ccc2c(c1)OCO2)c1csc(N2CCN(c3ccc(F)cc3)CC2)n1`: the Potency in experiment [1] was 0.708 µM (active); in experiment [5] it was 4.47 µM (active). Moreover, the Potency result in experiment [4] was “inactive”.

`O=C(NCC(=O)N1CCC(c2ccccc2)CC1)c1cccc(-c2ccc(C(F)(F)F)cc2)c1`: the Potency result in experiment [1], in experiment [2] and in experiment [5] was “inactive” throughout.

Consider `Cc1ccc(NS(=O)(=O)c2cc3c(cc2-c2ccco2)NC(=O)CO3)cc1C`, for which the Potency result in experiment [1], in experiment [4] and in experiment [3] was “inactive” each time. Also, the Potency in experiment [5] was 11.3 µM (active).
